Among the data in PubChem BioAssay AID463173 (ICCB-Longwood Screening Facility, Harvard Medical School, 2010) are survival values, retold here.

In all, about 52,000 compounds went through this assay and about 1,700 (3.3%) were called active. Cut-off read from the data, not from the text of the source: active = survival mostly below about 52% (no sharp cut-off); inactive = mostly above about 56%. The full list was thinned out, with actives kept by preference.

This test deals with Wild type. The experiment in a line: S. aureus survival, RN4220 and DeltatarO strains – OD600, teichoic acid synthesis inhibitors, primary screen (AID 463173). To be noted: S. aureus RN4220 wild type/DeltatarO growth, OD600, 18 h, hits give low values, screened at 18.75 µg/mL (by protocol).
Regarding `Cc1cccc(NC(=O)C2CCN(S(=O)(=O)c3ccc4c(c3)CCCN4C(=O)C3CCC3)CC2)c1`, the survival was 74% (inactive).
For `Cc1ccc(C)c(CS(=O)(=O)c2cn(CC(=O)N(C(C)C)C(C)C)c3ccccc23)c1`, the survival is 77% (inactive).
The result for `COc1ccc(-c2noc(-c3cccc(OC)c3OC)n2)cc1` reads -3% (active); that for `CCCOc1ccc(C(=O)Nc2ccc3nn(-c4ccc(OC)c(Cl)c4)nc3c2)cc1`, 145% (inactive).
The result for `Cc1ccc(C)c(N2CCN(C(c3ccccc3)c3nnc(-c4ccccc4)o3)CC2)c1` (stereo not given) reads 1% (active).
On to `CCOc1cccc2sc(=NC(=O)c3ccc(S(=O)(=O)N4CCOCC4)cc3)n(C)c12`, for which the survival is 83% (inactive).
As to `Cc1cccc(N2CCN(C(=O)Cn3c(=O)c4cccn4c4ccc(F)cc43)CC2)c1C`, the survival was 85% (inactive).
`COc1ccc(-c2nnn(CC(=O)Nc3sc4c(c3C#N)CCCC4)n2)cc1`: the survival was 109% (inactive).
Take `Cc1ccc(OCC(=O)Nc2ccc(S(=O)(=O)Nc3ncccn3)cc2)c(C(C)(C)C)c1`: the survival is 64% (inactive).
For the molecule `COC(=O)c1ccc(NC(=O)CC2C(=O)N(c3ccc(F)cc3)C(=O)N2Cc2ccc(OC)cc2)cc1` (stereo not given), the survival is 131% (inactive).
To `COc1ccccc1CNC(=O)c1cccn1-c1nnc(N2CCCCC2)s1` belongs 10% (active); to `COc1ccc(-c2nc3sc(CCNC(=O)C(=O)Nc4ccc(C)c(C)c4)c(C)n3n2)cc1`, 117% (inactive); to `COc1ccc(Nc2nnc(-c3ccc(C)c(S(=O)(=O)NCCO)c3)c3ccccc23)cc1C(N)=O`, 70% (inactive).
Turning to `Cc1ccccc1NC(=O)Cn1c(SCC(=O)Nc2ccc(F)cc2)nc2ccccc21`, the survival was 76% (inactive).
In the case of `O=S(=O)(c1ccc(-c2csc(=Nc3ccc(F)cc3)n2CCCCCCO)cc1)N1CCCC1`, the survival was 55% (inactive).
Regarding `Cc1cc(Cl)ccc1NS(=O)(=O)c1c(C(=O)N2CCC(C)CC2)c(C)n(C)c1C`, the survival is 14% (active).
As to `COc1ccc(C)cc1NC(=O)CN1C(=O)CCc2cc(S(=O)(=O)N3CCOCC3)ccc21`, the survival was 128% (inactive).
On to `COc1ccc(-c2nc3ccccc3n2Cc2ccccc2)cc1`, for which the survival is 0% (active).
Regarding `CCNc1cc(N2CCN(C3CCCCC3)CC2)c2noc3c2c1C(=O)c1ccccc1-3`, the survival was 84% (inactive).
As to `O=C(NCc1ccccc1)C(=O)NCC(c1cccnc1)N1CCN(c2ccccc2)CC1` (stereo not given), the survival is 82% (inactive).
For `Cc1nc2ccccc2c(=O)n1-c1ccc(NC(=O)c2cccc([N+](=O)[O-])c2)cc1`, the survival was 59% (inactive).
Take `Cc1c(C(=O)NCc2ccccc2Cl)sc2nc[nH]c(=O)c12`: the survival was 82% (inactive).
The result for `COc1ccc(-c2nn3c(=O)cc(CN4CCN(C(=O)/C=C/c5ccccc5)CC4)nc3s2)cc1` reads 72% (inactive); that for `Cc1nc2nc(C)c(NS(=O)(=O)c3ccc(F)cc3)c(=O)n2[nH]1`, 81% (inactive).
Turning to `CCOC(=O)c1cc(=O)n2[nH]c(-c3ccc(C)cc3)cc2n1`, the survival was 107% (inactive).
In the case of `COc1ccc2c(c1)c1c(c(=O)n(-c3cccc(Cl)c3)c(=O)n1CC(=O)N1CCCC1)n2C`, the survival was 73% (inactive).
To `Cc1ccc(CCNC(=O)c2ccc(CSCc3ccccc3C)o2)cc1` belongs 0% (active); to `Cc1noc(C)c1S(=O)(=O)N(CC(=O)NCc1ccccc1Cl)c1ccc(C(C)C)cc1`, 82% (inactive).
Take `CCCC(=O)n1nc(-c2cccnc2)nc1NCc1ccc(OC)cc1`: the survival was 86% (inactive).
Take `O=C(NCc1ccccc1Cl)c1cc(=O)[nH]c2ccc(S(=O)(=O)N3CCCCC3)cc12`: the survival was 83% (inactive).
Consider `Cc1c(-c2cccc(NC(=O)C(C)(C)C)c2)nc2ncccn12`, for which the survival is 71% (inactive).
Regarding `CCCSc1nnc2n(-c3cccc(C)c3)c(=O)c3c4c(sc3n12)CCCC4`, the survival is 2% (active).
Regarding `O=C(C1CCCCC1)N(Cc1cccnc1)c1nc2ccc(Cl)cc2s1`, the survival is 72% (inactive).
With `O=C(NCC(c1ccc2c(c1)OCO2)N1CCN(c2ccc(F)cc2)CC1)c1cccc([N+](=O)[O-])c1` (stereo not given), the survival was 83% (inactive).
As for `C=CCNC(=O)Nc1c[nH]c2ccccc2c1=O`, the survival was 111% (inactive).
The result for `Cc1ccccc1Cn1nnc2c(=O)[nH]c(C3CCN(C(=O)c4ccccc4)CC3)nc21` reads 25% (inactive).
Turning to `CCOc1ccccc1NC(=O)CCn1nc(C)c(S(=O)(=O)N2CCCCC2)c1C`, the survival is 76% (inactive).
The result for `Cc1ccc2nc(Nc3cccc(Cl)c3C)c(-n3nc(C)cc3C)nc2c1` reads 131% (inactive).
To `CCOc1cc(C2CC(=O)Nc3c2c(C)nn3-c2nc(C)cc(C)n2)ccc1O` (stereo not given) belongs 83% (inactive).
To `Cc1cccc(CN2CCN(CC(=O)Nc3c(C)cccc3C)S2(=O)=O)c1` belongs 134% (inactive); to `Cc1nnc(SCc2cc(=O)n3c(C)cccc3n2)s1`, 81% (inactive).
On to `Cc1c(-c2nsc(NC(=O)c3cccc(Cl)c3)n2)nnn1-c1ccccc1C(F)(F)F`, for which the survival is -6% (active).
Regarding `Cc1ccc(-c2cc(C(=O)Oc3ccc(C#N)cc3)no2)cc1`, the survival is 88% (inactive).
The result for `c1ccc(CNc2nc3ccccc3c3nc(-c4ccccc4)nn23)cc1` reads 67% (inactive); that for `Cc1ccc(Cn2ccnc2SCC(=O)Nc2nnc(C)s2)cc1`, 65% (inactive).
To `COc1ccc(CNC(=O)Cn2nc(N3CCN(c4ccccc4)CC3)ccc2=O)c(OC)c1` belongs -4% (active); to `Cc1cc(C)c(C#N)c(N2CCN(c3cccc(C)c3C)CC2)n1`, 109% (inactive); to `COC(=O)c1cc(S(=O)(=O)N2CCN(c3ccc(F)cc3)CC2)cn1C`, -6% (active).
Turning to `O=C(NCCCN1CCN(c2ccccc2F)CC1)c1nnc(Cc2ccc(Cl)cc2Cl)o1`, the survival was 77% (inactive).
The result for `Cc1cc(Cl)ccc1NC(=O)Cn1nc(C)c2c(C)n(-c3ccccc3)nc2c1=O` reads 45% (inactive).
For the molecule `CCOc1ccc(CCNC(=O)c2cnc3c(-c4ccc(F)cc4)c(C)nn3c2C)cc1OCC`, the survival was 159% (inactive).
As to `COc1ccc(-c2nc(CSCC(=O)N3CCN(c4cc(Cl)ccc4C)CC3)c(C)o2)cc1`, the survival is -1% (active).
On to `Cc1ccc(CNC(=O)C2CCN(S(=O)(=O)N3CCC(C)CC3)CC2)cc1`, for which the survival is 77% (inactive).
On to `COCCNC(=O)CSc1nc2cc3c(cc2c(=O)n1CCCCCC(=O)NCc1ccc(OC)cc1)OCO3`, for which the survival was 63% (inactive).
`Cc1ccc(NC(=O)C2(c3cccs3)CCOCC2)cc1Cl`: the survival was 75% (inactive).
Consider `Cc1oc(-c2ccc(C(=O)Nc3cccc(C(F)(F)F)c3)cc2)nc1CSc1ccccc1`, for which the survival is 57% (inactive).
As to `CCCn1c(N2CCN(C(=O)Nc3ccc(OC)cc3)CC2)nc2ccccc21`, the survival is 94% (inactive).
With `CC1=C(c2ccc(C(C)C)cc2)S(=O)(=O)N=C1N1CCC(C(=O)NCc2ccccc2)CC1`, the survival was -3% (active).
The result for `COc1ccc(S(=O)(=O)Nc2cccc(-c3ccc(N4CCCCCC4)nn3)c2)cc1F` reads 71% (inactive); that for `Cc1ccc(Cn2c(CCNC(=O)c3cccc(C)c3)nc3ccccc32)cc1`, 68% (inactive).
